Test results published in the supplement of paper PMC6897291.

Legend:
U-2932 [1] = assay: growth inhibition by drug alone (1 - RLU/untreated control) (fraction); higher = stronger inhibition; details: 177Lu-lilotomab satetraxetan 0 ug/ml
Procedure, shortened: (§1)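 Compound doses on the pre-printed Selleck Cambridge Cancer Compound library plates were 10/100 nM for RIVA cells and 10/1,000 nM for U-2932 cells, seeded at 3,000 cells/well. Before seeding, cells were washed after 18 h with or without a radiolabelled anti-CD37 antibody conjugate (~600 MBq/mg; 0.5 µg/ml RIVA, 1 µg/ml U-2932). Growth inhibition was derived from RealTime-Glo luminescence relative to untreated no-drug control wells. Readings were taken daily starting on day 3, each after 1 h at 37°C, and each well's RLU was divided by the mean of 48 such wells per plate and subtracted from 1.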

RIVA [2] = assay: as above; details: 177Lu-lilotomab satetraxetan 0 ug/ml
Procedure, shortened: as §1

U-2932 [3] = assay: growth inhibition by drug plus 177Lu-lilotomab satetraxetan (1 - RLU/untreated control) (fraction); higher = stronger inhibition; details: 177Lu-lilotomab satetraxetan 1 ug/ml
Procedure, shortened: as §1

RIVA [4] = assay: as above; details: 177Lu-lilotomab satetraxetan 0.5 ug/ml
Procedure, shortened: as §1

| SMILES | growth inhibition by drug alone (U-2932 [1]; 10 nM, time (day): 3) | growth inhibition by drug alone (U-2932 [1]; 10 nM, time (day): 4) | growth inhibition by drug alone (U-2932 [1]; 10 nM, time (day): 5) | growth inhibition by drug alone (U-2932 [1]; 10 nM, time (day): 6) | growth inhibition by drug alone (U-2932 [1]; 1000 nM, time (day): 3) | growth inhibition by drug alone (U-2932 [1]; 1000 nM, time (day): 4) | growth inhibition by drug alone (U-2932 [1]; 1000 nM, time (day): 5) | growth inhibition by drug alone (U-2932 [1]; 1000 nM, time (day): 6) | growth inhibition by drug alone (RIVA [2]; 10 nM, time (day): 3) | growth inhibition by drug alone (RIVA [2]; 10 nM, time (day): 4) | growth inhibition by drug alone (RIVA [2]; 10 nM, time (day): 5) | growth inhibition by drug alone (RIVA [2]; 10 nM, time (day): 6) | growth inhibition by drug alone (RIVA [2]; 100 nM, time (day): 3) | growth inhibition by drug alone (RIVA [2]; 100 nM, time (day): 4) | growth inhibition by drug alone (RIVA [2]; 100 nM, time (day): 5) | growth inhibition by drug alone (RIVA [2]; 100 nM, time (day): 6) | growth inhibition by drug plus 177Lu-lilotomab satetraxetan (U-2932 [3]; 10 nM, time (day): 3) | growth inhibition by drug plus 177Lu-lilotomab satetraxetan (U-2932 [3]; 10 nM, time (day): 4) | growth inhibition by drug plus 177Lu-lilotomab satetraxetan (U-2932 [3]; 10 nM, time (day): 5) | growth inhibition by drug plus 177Lu-lilotomab satetraxetan (U-2932 [3]; 10 nM, time (day): 6) | growth inhibition by drug plus 177Lu-lilotomab satetraxetan (U-2932 [3]; 1000 nM, time (day): 3) | growth inhibition by drug plus 177Lu-lilotomab satetraxetan (U-2932 [3]; 1000 nM, time (day): 4) | growth inhibition by drug plus 177Lu-lilotomab satetraxetan (U-2932 [3]; 1000 nM, time (day): 5) | growth inhibition by drug plus 177Lu-lilotomab satetraxetan (U-2932 [3]; 1000 nM, time (day): 6) | growth inhibition by drug plus 177Lu-lilotomab satetraxetan (RIVA [4]; 10 nM, time (day): 3) | growth inhibition by drug plus 177Lu-lilotomab satetraxetan (RIVA [4]; 10 nM, time (day): 4) | growth inhibition by drug plus 177Lu-lilotomab satetraxetan (RIVA [4]; 10 nM, time (day): 5) | growth inhibition by drug plus 177Lu-lilotomab satetraxetan (RIVA [4]; 10 nM, time (day): 6) | growth inhibition by drug plus 177Lu-lilotomab satetraxetan (RIVA [4]; 100 nM, time (day): 3) | growth inhibition by drug plus 177Lu-lilotomab satetraxetan (RIVA [4]; 100 nM, time (day): 4) | growth inhibition by drug plus 177Lu-lilotomab satetraxetan (RIVA [4]; 100 nM, time (day): 5) | growth inhibition by drug plus 177Lu-lilotomab satetraxetan (RIVA [4]; 100 nM, time (day): 6) |
| --- | --- | --- | --- | --- | --- | --- | --- | --- | --- | --- | --- | --- | --- | --- | --- | --- | --- | --- | --- | --- | --- | --- | --- | --- | --- | --- | --- | --- | --- | --- | --- | --- |
| Nc1nc(N)c(N=O)c(OCC2CCCCC2)n1 | -0.102 | -0.0718 | -0.059 | 0.0483 | -0.102 | -0.0762 | -0.0902 | -0.132 | -0.226 | -0.243 | -0.283 | -0.504 | -0.331 | -0.36 | -0.322 | -0.473 | -0.0542 | -0.0355 | -0.000656 | 0.134 | -0.0976 | -0.0168 | 0.00555 | 0.0733 | 0.229 | 0.419 | 0.456 | 0.476 | 0.322 | 0.426 | 0.43 | 0.399 |
| Cc1ccc(S(=O)(=O)C=CC#N)cc1 | 0.107 | 0.0923 | -0.0275 | -0.041 | -0.00518 | 0.09 | 0.058 | -0.0332 | 0.0697 | -0.00988 | -0.0606 | -0.287 | 0.12 | 0.0423 | 0.00106 | -0.129 | 0.00206 | 0.0303 | 0.0547 | 0.0948 | 0.00618 | 0.193 | 0.194 | 0.225 | – | – | – | – | – | – | – | – |
| N#CC(c1ccnc(NCCc2cccnc2)n1)c1nc2ccccc2s1 (configuration not stated) [JNK Inhibitor V] | -0.0956 | -0.056 | -0.0395 | 0.0624 | -0.154 | -0.122 | -0.116 | -0.143 | -0.285 | -0.269 | -0.297 | -0.462 | -0.33 | -0.412 | -0.338 | -0.441 | -0.113 | -0.0825 | -0.0367 | 0.103 | -0.0869 | -0.00408 | 0.0113 | 0.0923 | 0.255 | 0.419 | 0.467 | 0.481 | 0.265 | 0.376 | 0.381 | 0.353 |
| COc1cc2nccc(Oc3ccc(NC(=O)Nc4cc(C)on4)c(Cl)c3)c2cc1OC [Tivozanib (AV-951)] | 0.14 | 0.0745 | -0.00279 | -0.0876 | 0.0629 | 0.0968 | 0.0897 | 0.0763 | 0.0535 | 0.0633 | 0.0278 | -0.222 | 0.0881 | 0.104 | 0.0755 | 0.00134 | 0.0499 | 0.0836 | 0.127 | 0.144 | 0.13 | 0.217 | 0.26 | 0.368 | 0.453 | 0.547 | 0.57 | 0.565 | 0.438 | 0.535 | 0.537 | 0.526 |
| COc1cc(Nc2ncc(F)c(Nc3ccc4c(n3)NC(=O)C(C)(C)O4)n2)cc(OC)c1OC [R406(free base)] | 0.0274 | -0.00454 | -0.0695 | -0.162 | 0.0655 | 0.0291 | -0.0439 | 0.00754 | 0.0167 | -0.0293 | -0.017 | -0.0464 | -0.368 | -0.333 | -0.353 | -0.462 | -0.0151 | 0.0369 | 0.0816 | 0.0813 | 0.069 | 0.0868 | 0.096 | 0.227 | – | – | – | – | – | – | – | – |
| CS(=O)(=O)CCNCc1ccc(-c2ccc3ncnc(Nc4ccc(OCc5cccc(F)c5)c(Cl)c4)c3c2)o1 [Lapatinib Ditosylate (Tykerb)] | 0.0817 | 0.081 | 0.00227 | -0.0646 | 0.0164 | 0.0506 | -0.0238 | -0.169 | -0.0232 | 0.00959 | -0.0719 | -0.295 | -0.283 | -0.179 | -0.183 | -0.291 | 0.108 | 0.154 | 0.199 | 0.225 | 0.0709 | 0.127 | 0.153 | 0.277 | – | – | – | – | – | – | – | – |
| Cc1cnc(-c2cnc(NCCNc3ccc(C#N)cn3)nc2-c2ccc(Cl)cc2Cl)[nH]1 | 0.154 | 0.101 | 0.0269 | -0.034 | 0.119 | 0.0751 | -0.139 | -0.197 | 0.0622 | 0.0911 | 0.0352 | -0.132 | -0.000657 | 0.0178 | -0.0435 | -0.16 | 0.0605 | 0.123 | 0.113 | 0.204 | 0.0116 | 0.0464 | 0.0105 | 0.0661 | 0.532 | 0.598 | 0.613 | 0.613 | 0.455 | 0.536 | 0.536 | 0.541 |
| CCCCc1nc2cc(/C=C/C(=O)NO)ccc2n1CCN(CC)CC [SB939 (Pracinostat)] | 0.0917 | 0.0424 | -0.0359 | -0.128 | 0.935 | 0.941 | 0.959 | 0.973 | 0.107 | 0.0736 | 0.0778 | 0.0437 | 0.513 | 0.435 | 0.418 | 0.353 | 0.0531 | 0.113 | 0.137 | 0.186 | 0.95 | 0.96 | 0.973 | 0.982 | 0.656 | 0.663 | 0.693 | 0.699 | 0.817 | 0.85 | 0.868 | 0.876 |
